According to the supplement of paper PMC6555819:

Tests used:
Experiment in all cases: PBM binding z-score (relative to random genomic background probes); higher = stronger binding; sequences stand for … in GC…GCGATTGACAGCGTAGAATGAAGG
[1] = test system: FXR:RXRa (NR concentration 270 nM, RXRa partner concentration 90 nM)
How it was run: (§1)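 Each nuclear receptor dimer, without ligand, was incubated for 1 h on custom Agilent 4×180K protein-binding microarrays. Binding was detected with antibodies against each partner (one per run), and scanned fluorescence was regression-normalized. The binding z-scores are referenced to random human genomic background probes.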

[2] = test system: LXRa:RXRa (NR concentration 270 nM, RXRa partner concentration 90 nM)
How it was run: as §1

[3] = test system: LXRa homodimer (NR concentration 270 nM)
How it was run: as §1

[4] = test system: LXRb:RXRa (NR concentration 270 nM, RXRa partner concentration 90 nM)
How it was run: as §1

[5] = test system: LXRb homodimer (NR concentration 270 nM)
How it was run: as §1

[6] = test system: PPARa:RXRa (NR concentration 270 nM, RXRa partner concentration 90 nM)
How it was run: as §1

[7] = test system: PPARg:RXRa (NR concentration 180 nM, RXRa partner concentration 90 nM)
How it was run: as §1

[8] = test system: PPARg:RXRa 270nM:90nM, anti-RXR (NR concentration 270 nM, RXRa partner concentration 90 nM)
How it was run: as §1

[9] = test system: PPARg:RXRa 30nM:10nM, anti-RXR (NR concentration 30 nM, RXRa partner concentration 10 nM)
How it was run: as §1

[10] = test system: PPARg:RXRa 90nM:30nM, anti-RXR (NR concentration 90 nM, RXRa partner concentration 30 nM)
How it was run: as §1

Row | Sequence | PBM binding z-score [1] | PBM binding z-score [2] | PBM binding z-score [3] | PBM binding z-score [4] | PBM binding z-score [5] | PBM binding z-score [6] | PBM binding z-score [7] | PBM binding z-score [8] | PBM binding z-score [9] | PBM binding z-score [10]
1 | ATCTCTAGGTAACAAGTTAAGTGAAAGAGAGGAC | 0.803 | 0.557 | 0.231 | 0.236 | 0.69 | 1.55 | 2.23 | 3.1 | 1.59 | 2.7
2 | AGAATGAGGTTATACGTAGATCAGGGGAGAAAGT | 1.99 | 1.93 | 0.147 | 1.96 | 0.558 | 3.05 | 1.83 | 2.06 | 0.697 | 1.06
3 | TCTTGTAGATCAAGCAGGTTAAGATAGCCTGAGT | 0.371 | 0.507 | -0.257 | 0.188 | -0.36 | 0.829 | -0.193 | 1.27 | 2.75 | 2.18
4 | CGAACTAGGTCGGAACAGGACAGTGAAGGATGAT | -0.0248 | -0.452 | -0.434 | -0.642 | -1 | 0.71 | 1.23 | 0.719 | 0.0935 | 0.234
5 | CGAACTAGGTCATCCAGGACAGTAAATACATTGA | 4.22 | 2.79 | 0.899 | 2.36 | 0.21 | 4.68 | 7.87 | 6.33 | 3.68 | 5.68
6 | CCAGACAGGTGAGAAGGTAAATCAGCCTCGATTA | 0.109 | 0.108 | -0.129 | 0.141 | -0.154 | 0.484 | 0.39 | 0.456 | 0.0319 | 0.15
7 | TCTTGTAGGTCAAGCAGGTTAAGAAAGCCTGAGT | 5.29 | 4.34 | 1.19 | 3.44 | 0.725 | 5.22 | 7.42 | 6.59 | 4.79 | 6.42
8 | ATCGAAAGGTCGTGAGGTGAGTGTACAGAAAGGC | 4.91 | 4.05 | 0.411 | 3.06 | 0.507 | 4.99 | 3.61 | 4.47 | 1.35 | 3.32
9 | CGAACTAGGTCAGAACATGACAGTGAAGGATGAT | 0.703 | 0.762 | -0.0558 | 0.426 | -0.161 | 3.07 | 5.35 | 4.49 | 2.05 | 3.4
10 | CAGCGTAGGTCAGGGCCAGTATAGGAGGAACGTT | 1.79 | 1.23 | -0.344 | 0.759 | -1.03 | 2.46 | 0.896 | 0.918 | -0.272 | 0.0961
11 | AATACAGGGTCATCGTAGGCCAGTGTACGCACAG | 6.9 | 6.17 | 2.35 | 4.64 | 1.16 | 5.62 | 6.48 | 5.88 | 3.01 | 4.66
12 | TTGCCAAGGTGAAGGTCGTTGATCCCTCTGTAGA | 2.38 | 1.79 | -0.705 | 1.45 | -1.15 | 2.12 | 0.85 | 2.06 | 0.251 | 1.41
13 | ACTAGTTGGTCAGCTGAGGTCACACAGAATTCGG | 3.75 | 3.32 | 2.31 | 3.64 | 0.768 | 3.8 | 1.87 | 2.46 | 0.831 | 1.73
14 | AATACAGGGTCATCGTAGGGCAGAGTACGCACAG | 7.54 | 6.88 | 2.95 | 5.07 | 1.16 | 5.83 | 6.94 | 6.07 | 2.84 | 4.96
15 | AGAACGAGTGCAATGAGTTGATAGCACGGGTGGC | -0.597 | -0.443 | -0.783 | -0.585 | -1.04 | -0.17 | 0.712 | -0.327 | -0.239 | -0.508
16 | CTCGAAAGGTCGGTAGAGGTGAGTATACGGATAA | 2.48 | 2.01 | 0.0371 | 1.32 | -0.315 | 2.86 | 1.02 | 1.75 | 0.538 | 0.994
17 | CCAGACAGATGAGAAGGTAACTCAGCCTCGATTA | -0.147 | -0.0249 | 0.532 | -0.254 | -0.206 | -0.358 | 0.455 | -0.402 | -0.157 | -0.366
18 | TCAATGAGGTTAAAGATCAGGGAACGTGGCGTCG | 3.28 | 2.48 | -0.228 | 1.66 | 0.0519 | 4.25 | 5.03 | 5.65 | 5.03 | 5.65
19 | GCTTGTAGATCATGGTTAAGAAAGACTAAGCTAA | -0.444 | -0.5 | -0.382 | -0.729 | -0.647 | -0.285 | -0.054 | 0.171 | -0.126 | -0.187
20 | TCTTGGAGATCAAGCAGGTTAAGAAAGCCTGAGT | 0.463 | 0.405 | -0.249 | 0.297 | -0.658 | 1.09 | -0.253 | 1.39 | 2.35 | 1.84
21 | TCGAGTAGGTTAGTCGTGGCATTCAGCCAACATA | -0.318 | -0.31 | -0.35 | -0.47 | -1.11 | 0.293 | -0.232 | 0.763 | 1.36 | 0.958
22 | CCTACTGCGCCAAGGTCATTGATCAGTCAAAGCA | 3.5 | 3.48 | 2.13 | 3.52 | 0.86 | 3.75 | 0.507 | 1.59 | -0.0931 | 0.819
23 | TCTCGGAGGACACGAAGGACAGAGCTTTCCAGAG | 0.358 | -0.306 | -0.452 | -0.355 | -1.07 | -0.0833 | 0.271 | 0.836 | 2.13 | 1.3
24 | GCATATAGGTAATATAAGGTGAAAGTCCGATTGT | 1.9 | 3.31 | 0.295 | 1.14 | -0.277 | 1.81 | 1.55 | 1.24 | 0.669 | 1.16
